Holding throughout (experiment): DAPPL (digital affinity profiling via proximity ligation, sequencing); 10 mM Tris-HCl pH 7.5, 50 mM NaCl, 1 mM DTT, 4% glycerol, room temperature, 30 min; GST-TFs on glutathione beads, 16-mer random dsDNA library, 0.1% formaldehyde crosslink after washing; high values mean tight binding
In one assay the target is T1, FEV (Homo sapiens, UniProt Q99581 1-238).
T1 sequence: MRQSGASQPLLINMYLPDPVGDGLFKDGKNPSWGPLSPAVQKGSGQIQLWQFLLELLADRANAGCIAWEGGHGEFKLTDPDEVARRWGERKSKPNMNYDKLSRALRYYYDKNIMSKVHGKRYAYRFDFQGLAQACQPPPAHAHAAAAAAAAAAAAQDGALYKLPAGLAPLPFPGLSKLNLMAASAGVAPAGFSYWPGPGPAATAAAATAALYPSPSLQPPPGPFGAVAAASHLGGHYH
The settings on record: protein: recombinant; tags: N-terminal GST; dsDNA, one strand shown. An outline of the steps: (§1)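 In yeast, human transcription factors were expressed with a GST fusion, then pulled down on glutathione beads and given DNA barcodes. Pooled with a tag-only sample, they were exposed to 200 nmole of a 16-mer random double-stranded DNA library (Tris/NaCl/DTT/glycerol buffer, room temperature, 30 min), washed, crosslinked with 0.1% formaldehyde, proximity-ligated using BsaI/T4 ligase for 1 h at 37 °C, PCR-amplified and read on an Illumina NextSeq500. Each hexamer's frequency of reads for a factor, divided by the matching frequency for the tag-only sample, gives the binding signal.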

The target of a further assay is ETV5 (Homo sapiens, UniProt P41161 1-510). Conditions: protein: recombinant; tags: N-terminal GST; dsDNA, one strand shown. An outline of the steps: as §1
The target of another assay is HSF1 (Homo sapiens, UniProt Q00613 1-529). Conditions: protein: recombinant; tags: N-terminal GST; chain copies: 3; dsDNA, one strand shown. An outline of the steps:
as §1

A further assay has as its target T2, SPIC (Homo sapiens, UniProt Q8N5J4 1-248).
T2 sequence: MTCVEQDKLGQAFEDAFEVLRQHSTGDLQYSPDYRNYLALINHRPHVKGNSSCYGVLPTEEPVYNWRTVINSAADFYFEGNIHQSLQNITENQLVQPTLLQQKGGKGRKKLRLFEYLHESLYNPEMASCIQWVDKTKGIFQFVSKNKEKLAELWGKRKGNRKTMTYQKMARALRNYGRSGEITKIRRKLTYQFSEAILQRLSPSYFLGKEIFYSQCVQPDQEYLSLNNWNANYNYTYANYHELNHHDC
Conditions: protein: recombinant; tags: N-terminal GST; dsDNA, one strand shown. An outline of the steps:
as §1

The next assay has as its target ELF4 (Homo sapiens, UniProt Q99607 1-663). The settings on record: protein: recombinant; tags: N-terminal GST; dsDNA, one strand shown. An outline of the steps:
as §1

For the next assay, the target named is T3, ELK4 (Homo sapiens, UniProt P28324-2 1-405).
T3 sequence: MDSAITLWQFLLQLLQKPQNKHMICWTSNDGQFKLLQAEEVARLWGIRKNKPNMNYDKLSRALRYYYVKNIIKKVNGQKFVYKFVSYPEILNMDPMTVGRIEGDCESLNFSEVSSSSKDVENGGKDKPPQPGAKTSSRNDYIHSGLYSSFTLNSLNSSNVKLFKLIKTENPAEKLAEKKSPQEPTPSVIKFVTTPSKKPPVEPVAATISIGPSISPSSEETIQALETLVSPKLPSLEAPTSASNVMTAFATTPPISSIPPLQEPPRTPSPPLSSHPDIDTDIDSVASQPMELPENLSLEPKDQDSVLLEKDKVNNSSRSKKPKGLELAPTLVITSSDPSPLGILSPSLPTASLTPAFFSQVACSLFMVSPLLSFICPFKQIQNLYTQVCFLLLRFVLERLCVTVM
Conditions: protein: recombinant; tags: N-terminal GST; dsDNA, one strand shown. An outline of the steps:
as §1

The next assay concerns the target T4, ETV2 (Homo sapiens, UniProt O00321 1-342).
T4 sequence: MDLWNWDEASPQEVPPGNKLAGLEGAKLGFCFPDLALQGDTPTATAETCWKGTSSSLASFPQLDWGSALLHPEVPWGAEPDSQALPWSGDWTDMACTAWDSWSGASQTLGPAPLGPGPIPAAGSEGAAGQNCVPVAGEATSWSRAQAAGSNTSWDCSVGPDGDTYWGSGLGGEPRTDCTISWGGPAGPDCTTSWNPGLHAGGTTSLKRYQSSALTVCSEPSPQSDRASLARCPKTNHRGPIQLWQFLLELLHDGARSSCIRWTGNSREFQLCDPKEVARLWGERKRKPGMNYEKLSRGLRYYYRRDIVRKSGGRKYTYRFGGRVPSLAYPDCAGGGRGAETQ
Conditions: protein: recombinant; tags: N-terminal GST; dsDNA, one strand shown. An outline of the steps:
as §1

In the next assay the target is T5, ELF3 (Homo sapiens, UniProt P78545 1-371).
T5 sequence: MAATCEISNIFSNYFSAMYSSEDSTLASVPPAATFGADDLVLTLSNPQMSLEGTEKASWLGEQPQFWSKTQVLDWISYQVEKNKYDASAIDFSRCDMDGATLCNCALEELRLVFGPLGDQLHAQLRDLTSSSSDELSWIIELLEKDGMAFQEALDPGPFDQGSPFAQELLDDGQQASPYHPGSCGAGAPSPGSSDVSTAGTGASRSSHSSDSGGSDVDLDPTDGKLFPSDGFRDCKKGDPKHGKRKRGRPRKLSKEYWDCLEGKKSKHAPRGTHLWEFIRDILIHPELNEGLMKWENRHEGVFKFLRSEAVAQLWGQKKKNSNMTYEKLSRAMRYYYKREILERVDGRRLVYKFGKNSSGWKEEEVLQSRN
Conditions: protein: recombinant; tags: N-terminal GST; dsDNA, one strand shown. An outline of the steps: as §1

The target in the next assay is CRX (Homo sapiens, UniProt O43186 1-299). The settings on record: protein: recombinant; tags: N-terminal GST; dsDNA, one strand shown. An outline of the steps:
as §1

The target of the next assay is ETV1 (Homo sapiens, UniProt P50549 1-477). Conditions: protein: recombinant; tags: N-terminal GST; dsDNA, one strand shown. An outline of the steps: as §1
A further assay addresses T6, ERF (Homo sapiens, UniProt P50548 1-548).
T6 sequence: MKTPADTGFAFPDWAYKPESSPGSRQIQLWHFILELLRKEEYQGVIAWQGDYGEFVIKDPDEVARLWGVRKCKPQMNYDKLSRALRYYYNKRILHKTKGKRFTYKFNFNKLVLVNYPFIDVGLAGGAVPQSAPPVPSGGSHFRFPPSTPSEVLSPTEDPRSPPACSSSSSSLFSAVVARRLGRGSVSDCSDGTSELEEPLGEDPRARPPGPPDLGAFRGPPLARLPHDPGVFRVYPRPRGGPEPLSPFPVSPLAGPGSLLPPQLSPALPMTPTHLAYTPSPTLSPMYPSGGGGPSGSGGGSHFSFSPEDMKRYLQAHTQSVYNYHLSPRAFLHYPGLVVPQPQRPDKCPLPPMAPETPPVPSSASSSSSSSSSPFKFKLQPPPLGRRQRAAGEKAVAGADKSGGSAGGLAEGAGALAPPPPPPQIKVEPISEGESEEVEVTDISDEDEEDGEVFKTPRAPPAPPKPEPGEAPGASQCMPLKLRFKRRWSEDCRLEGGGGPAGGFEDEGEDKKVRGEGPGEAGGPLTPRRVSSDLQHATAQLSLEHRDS
The settings on record: protein: recombinant; tags: N-terminal GST; dsDNA, one strand shown. An outline of the steps:
as §1

The next assay concerns the target T7, ETV3L (Homo sapiens, UniProt Q6ZN32 1-361).
T7 sequence: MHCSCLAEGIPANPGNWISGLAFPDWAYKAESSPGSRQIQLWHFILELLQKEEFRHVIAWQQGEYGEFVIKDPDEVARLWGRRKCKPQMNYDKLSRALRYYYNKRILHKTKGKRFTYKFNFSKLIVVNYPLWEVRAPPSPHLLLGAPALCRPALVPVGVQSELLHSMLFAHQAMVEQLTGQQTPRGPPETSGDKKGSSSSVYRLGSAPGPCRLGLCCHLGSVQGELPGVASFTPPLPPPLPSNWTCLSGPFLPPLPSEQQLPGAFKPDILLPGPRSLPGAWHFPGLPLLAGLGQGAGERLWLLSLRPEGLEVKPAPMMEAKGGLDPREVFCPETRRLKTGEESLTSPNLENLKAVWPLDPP
The settings on record: protein: recombinant; tags: N-terminal GST; dsDNA, one strand shown. An outline of the steps: as §1

A further assay addresses T8, ETS2 (Homo sapiens, UniProt P15036 1-469).
T8 sequence: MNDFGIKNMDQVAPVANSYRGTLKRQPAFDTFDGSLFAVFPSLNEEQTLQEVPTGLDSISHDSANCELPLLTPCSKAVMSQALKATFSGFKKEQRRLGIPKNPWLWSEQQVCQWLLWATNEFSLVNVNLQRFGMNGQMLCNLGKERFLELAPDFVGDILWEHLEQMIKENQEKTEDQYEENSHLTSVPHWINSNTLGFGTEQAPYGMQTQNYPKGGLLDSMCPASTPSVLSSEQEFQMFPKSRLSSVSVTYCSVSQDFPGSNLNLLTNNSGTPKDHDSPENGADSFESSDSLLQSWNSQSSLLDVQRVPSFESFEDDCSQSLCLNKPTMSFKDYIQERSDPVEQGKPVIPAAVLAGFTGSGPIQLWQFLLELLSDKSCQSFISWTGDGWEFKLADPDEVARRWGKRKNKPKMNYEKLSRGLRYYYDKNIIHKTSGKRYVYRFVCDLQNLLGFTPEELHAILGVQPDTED
Conditions: protein: recombinant; tags: N-terminal GST; dsDNA, one strand shown. An outline of the steps: as §1

A further assay addresses T9, SPDEF (Homo sapiens, UniProt O95238 1-335).
T9 sequence: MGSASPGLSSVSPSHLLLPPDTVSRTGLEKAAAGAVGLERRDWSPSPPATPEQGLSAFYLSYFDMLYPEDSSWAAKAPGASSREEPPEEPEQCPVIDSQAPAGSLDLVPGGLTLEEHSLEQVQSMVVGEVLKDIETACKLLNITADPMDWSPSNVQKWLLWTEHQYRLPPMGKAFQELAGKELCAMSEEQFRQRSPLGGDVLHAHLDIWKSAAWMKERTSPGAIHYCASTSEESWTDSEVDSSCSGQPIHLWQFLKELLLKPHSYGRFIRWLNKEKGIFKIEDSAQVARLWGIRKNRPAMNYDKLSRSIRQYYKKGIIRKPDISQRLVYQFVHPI
The settings on record: protein: recombinant; tags: N-terminal GST; dsDNA, one strand shown. An outline of the steps:
as §1

The target of another assay is T10, ETV7 (Homo sapiens, UniProt Q9Y603 1-341).
T10 sequence: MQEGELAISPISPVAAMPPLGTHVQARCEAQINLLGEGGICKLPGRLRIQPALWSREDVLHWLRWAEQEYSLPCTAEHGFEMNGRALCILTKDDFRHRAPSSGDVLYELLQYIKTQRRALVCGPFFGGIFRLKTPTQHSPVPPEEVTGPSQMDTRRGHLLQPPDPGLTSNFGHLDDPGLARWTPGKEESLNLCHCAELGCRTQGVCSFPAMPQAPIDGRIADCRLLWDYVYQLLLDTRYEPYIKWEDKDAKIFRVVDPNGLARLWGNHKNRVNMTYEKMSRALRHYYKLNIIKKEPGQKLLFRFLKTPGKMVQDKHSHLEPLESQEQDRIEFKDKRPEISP
Conditions: protein: recombinant; tags: N-terminal GST; dsDNA, one strand shown. An outline of the steps:
as §1

A further assay deals with T11, ELF5 (Homo sapiens, UniProt Q9UKW6-2 1-255).
T11 sequence: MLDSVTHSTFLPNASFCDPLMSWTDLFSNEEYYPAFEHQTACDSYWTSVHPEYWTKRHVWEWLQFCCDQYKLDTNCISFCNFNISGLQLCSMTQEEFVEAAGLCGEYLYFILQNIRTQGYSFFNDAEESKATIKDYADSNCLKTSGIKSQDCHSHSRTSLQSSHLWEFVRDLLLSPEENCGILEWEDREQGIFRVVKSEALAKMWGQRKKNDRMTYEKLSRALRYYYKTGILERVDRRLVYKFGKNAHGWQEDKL
Conditions: protein: recombinant; tags: N-terminal GST; dsDNA, one strand shown. An outline of the steps:
as §1

Another assay has as its target T12, ETV3 (Homo sapiens, UniProt P41162-2 1-143).
T12 sequence: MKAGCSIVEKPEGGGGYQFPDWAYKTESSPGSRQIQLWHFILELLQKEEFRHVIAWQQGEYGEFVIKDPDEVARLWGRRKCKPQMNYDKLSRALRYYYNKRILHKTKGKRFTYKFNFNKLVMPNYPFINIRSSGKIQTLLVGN
Conditions: protein: recombinant; tags: N-terminal GST; dsDNA, one strand shown. An outline of the steps:
as §1

The target in another assay is ETV6 (Homo sapiens, UniProt P41212 1-452). Conditions: protein: recombinant; tags: N-terminal GST; dsDNA, one strand shown. An outline of the steps: as §1
ETV6, sequence (P41212 whole entry): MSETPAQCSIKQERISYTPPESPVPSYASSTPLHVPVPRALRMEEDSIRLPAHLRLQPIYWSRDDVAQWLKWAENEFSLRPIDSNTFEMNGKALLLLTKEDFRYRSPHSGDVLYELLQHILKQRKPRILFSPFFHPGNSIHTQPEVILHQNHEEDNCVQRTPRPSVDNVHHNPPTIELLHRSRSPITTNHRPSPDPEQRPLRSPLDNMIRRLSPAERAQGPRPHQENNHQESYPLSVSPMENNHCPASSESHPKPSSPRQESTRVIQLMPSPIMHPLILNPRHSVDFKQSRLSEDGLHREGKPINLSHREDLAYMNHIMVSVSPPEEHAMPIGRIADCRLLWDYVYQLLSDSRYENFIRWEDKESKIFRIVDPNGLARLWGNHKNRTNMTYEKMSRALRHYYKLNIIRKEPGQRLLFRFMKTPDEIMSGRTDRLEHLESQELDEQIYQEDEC

ETV5, sequence (P41161 whole entry): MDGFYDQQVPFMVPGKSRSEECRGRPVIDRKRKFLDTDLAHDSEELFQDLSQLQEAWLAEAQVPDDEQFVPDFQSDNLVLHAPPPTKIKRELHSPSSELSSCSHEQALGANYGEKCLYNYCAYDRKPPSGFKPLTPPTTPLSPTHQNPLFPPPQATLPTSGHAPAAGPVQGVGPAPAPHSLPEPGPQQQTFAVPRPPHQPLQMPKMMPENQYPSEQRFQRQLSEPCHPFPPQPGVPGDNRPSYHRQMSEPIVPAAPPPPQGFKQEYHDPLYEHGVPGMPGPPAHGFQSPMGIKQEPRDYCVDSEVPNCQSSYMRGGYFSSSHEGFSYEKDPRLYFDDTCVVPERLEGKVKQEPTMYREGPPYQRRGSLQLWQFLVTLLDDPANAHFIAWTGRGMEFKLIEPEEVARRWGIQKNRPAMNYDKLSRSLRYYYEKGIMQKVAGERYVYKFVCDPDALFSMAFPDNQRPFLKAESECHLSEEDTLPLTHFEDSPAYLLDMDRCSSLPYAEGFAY
ELF4, sequence (Q99607 whole entry): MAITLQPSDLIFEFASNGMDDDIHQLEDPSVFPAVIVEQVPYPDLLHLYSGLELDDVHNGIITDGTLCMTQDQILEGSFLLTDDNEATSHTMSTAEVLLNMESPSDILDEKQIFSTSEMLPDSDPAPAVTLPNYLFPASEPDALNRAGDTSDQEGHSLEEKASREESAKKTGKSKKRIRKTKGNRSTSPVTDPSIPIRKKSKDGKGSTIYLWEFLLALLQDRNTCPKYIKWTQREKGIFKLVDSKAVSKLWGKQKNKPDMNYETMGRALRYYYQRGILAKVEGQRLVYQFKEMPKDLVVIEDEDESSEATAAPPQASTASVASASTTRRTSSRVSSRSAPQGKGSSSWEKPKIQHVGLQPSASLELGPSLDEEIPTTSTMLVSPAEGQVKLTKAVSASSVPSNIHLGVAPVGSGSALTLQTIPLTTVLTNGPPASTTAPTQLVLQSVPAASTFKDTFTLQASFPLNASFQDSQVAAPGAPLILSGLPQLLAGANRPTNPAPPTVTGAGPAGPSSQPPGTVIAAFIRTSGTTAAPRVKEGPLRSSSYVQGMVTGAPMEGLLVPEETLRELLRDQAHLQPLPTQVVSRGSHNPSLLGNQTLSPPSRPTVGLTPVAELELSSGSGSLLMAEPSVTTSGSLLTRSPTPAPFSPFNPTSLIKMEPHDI
ETV1, sequence (P50549 whole entry): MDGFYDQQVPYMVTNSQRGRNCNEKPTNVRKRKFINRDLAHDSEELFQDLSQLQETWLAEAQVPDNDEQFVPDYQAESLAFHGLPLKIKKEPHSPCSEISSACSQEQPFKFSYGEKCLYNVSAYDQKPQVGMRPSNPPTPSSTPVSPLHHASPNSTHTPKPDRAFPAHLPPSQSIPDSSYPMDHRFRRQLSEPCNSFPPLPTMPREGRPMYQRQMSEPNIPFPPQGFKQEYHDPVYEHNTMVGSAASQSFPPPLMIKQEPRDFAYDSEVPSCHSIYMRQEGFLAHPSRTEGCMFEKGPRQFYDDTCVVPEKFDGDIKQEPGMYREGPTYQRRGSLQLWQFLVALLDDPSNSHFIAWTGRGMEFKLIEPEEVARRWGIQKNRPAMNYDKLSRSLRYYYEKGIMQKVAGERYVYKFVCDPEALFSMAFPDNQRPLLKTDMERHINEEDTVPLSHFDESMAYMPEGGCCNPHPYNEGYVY
HSF1, sequence (Q00613 whole entry): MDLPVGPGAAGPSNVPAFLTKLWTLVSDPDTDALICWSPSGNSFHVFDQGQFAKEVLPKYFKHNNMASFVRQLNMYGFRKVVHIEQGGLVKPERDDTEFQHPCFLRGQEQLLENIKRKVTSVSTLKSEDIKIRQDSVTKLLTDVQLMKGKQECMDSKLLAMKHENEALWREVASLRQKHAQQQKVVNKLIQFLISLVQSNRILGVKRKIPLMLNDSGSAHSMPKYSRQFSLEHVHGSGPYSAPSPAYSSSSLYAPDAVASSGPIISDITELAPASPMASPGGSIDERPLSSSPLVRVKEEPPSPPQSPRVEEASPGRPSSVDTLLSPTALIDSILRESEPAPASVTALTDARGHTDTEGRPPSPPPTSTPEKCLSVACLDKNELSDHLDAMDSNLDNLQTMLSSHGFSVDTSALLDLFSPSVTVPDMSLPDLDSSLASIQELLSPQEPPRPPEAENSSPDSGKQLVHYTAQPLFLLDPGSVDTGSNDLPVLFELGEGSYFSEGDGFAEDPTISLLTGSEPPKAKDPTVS
CRX, sequence (O43186 whole entry): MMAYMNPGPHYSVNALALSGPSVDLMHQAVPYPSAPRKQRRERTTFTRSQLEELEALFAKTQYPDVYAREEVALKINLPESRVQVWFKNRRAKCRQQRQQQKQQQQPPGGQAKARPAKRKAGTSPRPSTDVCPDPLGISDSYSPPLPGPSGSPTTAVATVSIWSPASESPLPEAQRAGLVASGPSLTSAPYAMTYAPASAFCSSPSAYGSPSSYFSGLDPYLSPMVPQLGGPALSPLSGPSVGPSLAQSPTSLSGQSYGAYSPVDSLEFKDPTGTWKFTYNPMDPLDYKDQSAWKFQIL

On to CTATGG, for which the binding signal with FEV was 1.15 fold enrichment (6-mer frequency, TF over GST control); with ETV5, 1.23 fold enrichment (6-mer frequency, TF over GST control); in the assay with HSF1 it was 1.17 fold enrichment (6-mer frequency, TF over GST control); with SPIC, 1.14 fold enrichment (6-mer frequency, TF over GST control); with ELF4 it was 1.15 fold enrichment (6-mer frequency, TF over GST control); with ELK4, 1.24 fold enrichment (6-mer frequency, TF over GST control). Moreover, the binding signal with ETV2 was 1.28 fold enrichment (6-mer frequency, TF over GST control); with ELF3, 1.25 fold enrichment (6-mer frequency, TF over GST control); with CRX it was 1.11 fold enrichment (6-mer frequency, TF over GST control); with ETV1, 1.18 fold enrichment (6-mer frequency, TF over GST control); with ERF, 1.11 fold enrichment (6-mer frequency, TF over GST control); in the assay with ETV3L, 1.16 fold enrichment (6-mer frequency, TF over GST control). In addition, the binding signal was 1.16 fold enrichment (6-mer frequency, TF over GST control) with ETS2; 1.29 fold enrichment (6-mer frequency, TF over GST control) with SPDEF; 1.39 fold enrichment (6-mer frequency, TF over GST control) with ETV7; 1.09 fold enrichment (6-mer frequency, TF over GST control) with ELF5; 1.29 fold enrichment (6-mer frequency, TF over GST control) with ETV3; 1.09 fold enrichment (6-mer frequency, TF over GST control) with ETV6.

These data come from paper PMC7862700, “An all-to-all approach to the identification of sequence-specific readers for epigenetic DNA modifications on cytosine”.
